“And” between values parts separate entries of the source, which are not always exact repeats. Identical values can stand only once. Records with an inconclusive call do not appear. More than one record can exist for a structure, and the calls need not agree. The source made the active and inactive calls. The call rests on the fitted dose curve; in most records, active means well fitted curve in the direction sought with a large enough effect; inconclusive means small, poorly fitted or top-dose-only effect, or another doubt; inactive means no such curve, though single readings can be large; an effect the other way counts as inactive or inconclusive.
What was measured:
NIH3T3 = assay: qHTS assay to identify novel small-molecules to repurpose for Merkel cell carcinoma treatment (AID 1296009); conditions: MCC and control cell lines, CellTiter-Glo viability, 72 h; at 44.8 µM (top of the series) unless noted; further: nearly all actives have a fitted effect of over 60% in size
In short: (§1)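 Cell viability measured by CellTiter-Glo following 72 hr compound treatment at 37 degree celsius, with NPC and MIPE libraries tested in 8- and 11-point concentration series.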

UISO = assay: as above; conditions: MCC and control cell lines, CellTiter-Glo viability, 72 h; series mostly up to 46 µM
In short: as §1

WaGa = assay: as above; conditions: MCC and control cell lines, CellTiter-Glo viability, 72 h; series mostly up to 46 µM
In short: as §1

C33A = assay: Primary qHTS to identify gynecologic anti-cancer compounds using libraries of approved drugs and bioactive compounds (AID 1345084); conditions: Gynecologic cancer cell panel viability, ATPlite luminescence, 48 h; series mostly up to 57.5 µM; further: nearly all actives have a fitted effect of over 55% in size
In short: (§2)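 ATP-based viability (ATPlite), 1,000 cells/well, 16 h pre-incubation, 48 h compound at 37 C, 5% CO2, 15 min RT before read.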

CAOV3 = assay: as above; conditions: Gynecologic cancer cell panel viability, ATPlite luminescence, 48 h; series mostly up to 57.5 µM
In short: as §2

Es-2 = assay: as above; conditions: Gynecologic cancer cell panel viability, ATPlite luminescence, 48 h; series mostly up to 57.5 µM
In short: as §2

HeLa = assay: as above; conditions: Gynecologic cancer cell panel viability, ATPlite luminescence, 48 h; series mostly up to 57.5 µM
In short: as §2

Hek293T = assay: as above; conditions: Gynecologic cancer cell panel viability, ATPlite luminescence, 48 h, control line for the selectivity index; series mostly up to 57.5 µM
In short: as §2

CASKI = assay: as above; conditions: Gynecologic cancer cell panel viability, ATPlite luminescence, 48 h; series mostly up to 57.5 µM
In short: as §2

JEG-3 = assay: as above; conditions: Gynecologic cancer cell panel viability, ATPlite luminescence, 48 h; series mostly up to 57.5 µM
In short: as §2

Measured: Potency
Potency means the concentration at half of the fitted maximal effect.

CC(C)CC(N(C)C)C1(c2ccc(Cl)cc2)CCC1 (stereo not given)
not listed: CASKI | JEG-3
inactive: all other assays above

CC[C@@H](CO)NC(=O)[C@@H]1C=C2c3cccc4[nH]cc(c34)C[C@H]2N(C)C1
not listed: NIH3T3 | JEG-3
inactive: all other assays above

C=CCN1CC[C@]23c4c5ccc(O)c4O[C@H]2C(=O)CC[C@@]3(O)[C@H]1C5
not listed: NIH3T3
inactive: all other assays above

Cc1ccc(-c2nc3ccc(C)cn3c2CC(=O)N(C)C)cc1
not listed: NIH3T3
inactive: all other assays above

C[C@@H]1[C@@H](CC(C[C@H]2O[C@@H]3O[C@]4(C)CC[C@@H]5[C@H](C)CC[C@@H]([C@H]2C)[C@@]35OO4)C[S+](=O)([O-])c2ccc(COC(=O)N(C)C)cc2)O[C@@H]2O[C@]3(C)CC[C@H]4[C@H](C)CC[C@@H]1[C@@]24OO3 (stereo not given in full)
active: UISO 0.526 µM

CN(C)CCN(C)CCc1ccc(Cl)c(Cl)c1
inactive: UISO | WaGa

O=c1oc2ccccc2c(O)c1C(CC(O)c1ccc(-c2ccc(Br)cc2)cc1)c1ccccc1 (stereo not given)
not listed: NIH3T3 | JEG-3
inactive: all other assays above

Oc1cccc2cccnc12
10.9 µM (active) and inactive: UISO
38.6 µM (active) and inactive: WaGa
not listed: NIH3T3 | JEG-3
inactive: all other assays above

COC[C@H]1OC(=O)c2coc3c2[C@@]1(C)C1=C(C3=O)C2CCC(=O)[C@@]2(C)C[C@H]1OC(C)=O (stereo not given in full)
active: WaGa 8.33 µM
not listed: NIH3T3 | JEG-3
inactive: all other assays above

N[C@@H](Cc1ccc(Oc2cc(I)c(O)c(I)c2)c(I)c1)C(=O)O
not listed: NIH3T3
inactive: all other assays above

Oc1cc(Cl)ccc1Oc1ccc(Cl)cc1Cl
28.2 µM (active) and inactive: C33A
inactive: CAOV3 | Es-2 | Hek293T
44.7 µM (active) and inactive: HeLa
39.8 µM (active) and inactive: CASKI
active: UISO 44.2 µM | WaGa 55.6 µM

C#CCOC(C(=O)OCCN(C)C)(c1ccccc1)c1ccccc1
inactive: all assays above

O=C1NCN(c2ccccc2)C12CCN(CC1COc3ccccc3O1)CC2 (stereo not given)
not listed: NIH3T3
inactive: all other assays above

CN1CCN(C(=O)O[C@H]2c3nccnc3C(=O)N2c2ccc(Cl)cn2)CC1
not listed: NIH3T3
inactive: all other assays above

C[C@@H]1[C@@H](C(=O)C[C@H]2O[C@@H]3O[C@]4(C)CC[C@@H]5[C@H](C)CC[C@@H]([C@H]2C)[C@@]35OO4)O[C@@H]2O[C@]3(C)CC[C@H]4[C@H](C)CC[C@@H]1[C@@]24OO3
active: UISO 0.372 µM | WaGa 2.64 µM

CC(C)NCC(O)c1ccccc1Cl (stereo not given)
not listed: NIH3T3 | JEG-3
inactive: all other assays above

CNC(=O)c1ccc(N2C(=S)N(c3ccc(C#N)c(C(F)(F)F)c3)C(=O)C23CCC3)cc1F
not listed: NIH3T3 | Hek293T | JEG-3
inactive: all other assays above

CC(O)(CS(=O)(=O)c1ccc(F)cc1)C(=O)Nc1ccc(C#N)c(C(F)(F)F)c1 (stereo not given)
active: WaGa 8.33 µM
not listed: UISO | JEG-3
inactive: all other assays above

CCC1(C2=NCCN2)Cc2ccccc2O1 (stereo not given)
not listed: NIH3T3 | JEG-3
inactive: all other assays above

CCOP(=S)(OCC)Oc1cc(C)nc(C(C)C)n1
not listed: NIH3T3 | JEG-3
inactive: all other assays above

COC1(CS(=O)c2ccccc2)CCN(CCc2c[nH]c3ccc(F)cc23)CC1 (stereo not given)
inactive: UISO | WaGa

O=C(NC(O)C(Cl)(Cl)Cl)NC(O)C(Cl)(Cl)Cl (stereo not given)
inactive: all assays above

CC1=C2C[C@@H]3[C@@H](CC=C4C[C@@H](O)CC[C@@]43C)[C@@H]2CC[C@]12O[C@H]1C[C@H](C)CN[C@H]1[C@H]2C
inactive: UISO | WaGa

Fc1ccc(C(OCCN2CCN(CCCc3ccccc3)CC2)c2ccc(F)cc2)cc1
active: UISO 23.7 µM | WaGa 8.41 µM

COc1ccc(C(=O)c2c(C)n(CCN3CCOCC3)c3ccccc23)cc1
not listed: CAOV3
inactive: all other assays above

C[C@]12CC[C@H]3[C@@H](CCC4=CC(=O)CC[C@@H]43)[C@@H]1CC[C@@H]2OC(=O)CCc1ccccc1
active: HeLa 3.55 µM
not listed: NIH3T3
inactive: all other assays above

CN(C)CCc1ccc(O)cc1
not listed: NIH3T3 | JEG-3
inactive: all other assays above

COc1ccccc1N1CCNCC1
not listed: NIH3T3
inactive: all other assays above

Cn1c(CCCC(=O)O)nc2cc(N(CCCl)CCCl)ccc21
18.8 µM (active) and inactive: WaGa
not listed: NIH3T3 | JEG-3
inactive: all other assays above

c1ccc2c(c1)Nc1ccccc1S2
not listed: NIH3T3
inactive: all other assays above

c1ccc(C2CC2)c(OCC2=NCCN2)c1
not listed: NIH3T3
inactive: all other assays above

CCCN1CCC[C@@H]2Cc3nc(N)ncc3C[C@H]21
active: UISO 29.9 µM
not listed: NIH3T3 | JEG-3
inactive: all other assays above

C=C(C)[C@H]1Cc2c(ccc3c2O[C@@H]2COc4cc(OC)c(OC)cc4[C@@H]2C3=O)O1
active: C33A 708 nM | CASKI 1.26 µM | Hek293T 891 nM

Oc1ccc(Cl)cc1Cc1ccccc1
active: UISO 34.7 µM
not listed: NIH3T3 | WaGa | JEG-3
inactive: all other assays above

CNC(=O)N1N=C(c2ccc(N)cc2)c2cc3c(cc2CC1C)OCO3 (stereo not given)
active: WaGa 16.6 µM
inactive: C33A | Es-2

O=C(O)C(=O)c1cn(Cc2ccccc2)c2ccc(-c3ccc(OC(F)(F)F)cc3)cc12
not listed: NIH3T3
inactive: all other assays above

O=P1(NCCCl)OCCCN1CCCl (stereo not given)
not listed: NIH3T3
inactive: all other assays above

Cc1ncc(CNC(=O)N(CCCl)N=O)c(N)n1
not listed: NIH3T3
inactive: all other assays above

CN1C[C@H](CNC(=O)OCc2ccccc2)C[C@@H]2c3cccc4c3c(cn4C)C[C@H]21
inactive: C33A | CASKI | Es-2 | HeLa | Hek293T

N[C@@H](Cc1ccc(N(CCCl)CCCl)cc1)C(=O)O
active: UISO 13.3 µM and 13.2 µM | WaGa 4.22 µM and 5.26 µM
inactive: C33A | HeLa | Hek293T | JEG-3

Nc1ccncc1
not listed: NIH3T3
inactive: all other assays above

N[C@@H]1C[C@H]1c1ccccc1
not listed: NIH3T3 | CASKI | JEG-3
inactive: all other assays above

Cc1cccc(C)c1NC1=NCCCS1
not listed: NIH3T3
inactive: all other assays above

NCC(O)c1ccc(O)cc1 (stereo not given)
not listed: NIH3T3
inactive: all other assays above

Clc1ccc(COC(Cn2ccnc2)c2ccc(Cl)cc2Cl)cc1 (stereo not given)
active: UISO 15 µM
inactive: WaGa | Hek293T | JEG-3

CCC(=O)C(CC(C)N(C)C)(c1ccccc1)c1ccccc1 (stereo not given)
inactive: C33A | Es-2 | HeLa | Hek293T

OCCOc1ccccc1
not listed: NIH3T3
inactive: all other assays above

NCC1(CC(=O)O)CCCCC1
not listed: NIH3T3
inactive: all other assays above

C[C@H]1O[C@@H](O[C@H]2[C@@H](O)C[C@H](O[C@H]3[C@@H](O)C[C@H](O[C@H]4CC[C@@]5(C)[C@H](CC[C@@H]6[C@@H]5CC[C@]5(C)[C@@H](C7=CC(=O)OC7)CC[C@]65O)C4)O[C@@H]3C)O[C@@H]2C)C[C@H](O)[C@@H]1O
active: WaGa 0.0211 µM | C33A 100 nM and 89.1 nM | CAOV3 316 nM and 282 nM | CASKI 398 nM and 794 nM | Es-2 282 nM and 100 nM | HeLa 282 nM and 89.1 nM | Hek293T 282 nM and 224 nM

CC1NCCOC1c1ccccc1 (stereo not given)
not listed: NIH3T3 | CAOV3 | JEG-3
inactive: all other assays above

N#CC(C#N)=Cc1ccc(O)c(O)c1
active: WaGa 13.3 µM
not listed: NIH3T3 | UISO | JEG-3
inactive: all other assays above

O=c1[nH]c2ccccc2n1C1CCN(CCCC(c2ccc(F)cc2)c2ccc(F)cc2)CC1
inactive: Es-2 | HeLa | Hek293T

CC(C)=CCOc1c2occc2cc2ccc(=O)oc12
not listed: NIH3T3 | HeLa
inactive: all other assays above

Source: PubChem BioAssay (NCATS)
